Measured values taken from PubChem BioAssay (Tox21).
Records with an inconclusive call do not appear. Entries that show only a call come without a potency. Activity calls are given as the source filed them. Unless noted, the call rests on the fitted dose curve; in most records, active means well fitted curve in the direction sought with a large enough effect in the repeat runs; inconclusive means weak or mixed curves; inactive means no such curve, though single readings can be large; an effect the other way counts as inactive or inconclusive.

Assays:
[1] = qHTS assay to identify small molecule agonists of the peroxisome proliferator-activated receptor delta (PPARd) signaling pathway - cell viability counter screen (AID 743211); further: nearly all actives have a fitted effect of over 55% in size; further: potency means the concentration at half of the fitted maximal effect
How it was run: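 HEK293H PPARd-bla, 3000 cells/well; 5 h preincubation 37C/5% CO2; cpd in DMSO, 17 h 37C; B/G FRET substrate 2 h RT; CellTiter-Glo 30 min RT, luminescence.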

[2] = biological target: Peroxisome proliferator-activated receptor delta (Homo sapiens) (UniProt Q03181); assay: qHTS assay to identify small molecule agonists of the peroxisome proliferator-activated receptor delta (PPARd) signaling pathway (AID 743212; calls by dose curve;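 further: HEK293H cells with PPARd UAS beta-lactamase reporter GeneBLAzer system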)
How it was run: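 Steps: seed PPARd-bla HEK293H cells; incubate 5 h, 37 C, 5% CO2; add compounds in DMSO; incubate, 37 C; add LiveBLAzer B/G FRET substrate; hold 2 h at room temperature; measure fluorescence.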

[3] = qHTS assay to identify small molecule antagonists of the peroxisome proliferator-activated receptor delta (PPARd) signaling pathway - cell viability counter screen (AID 743213); further: nearly all actives have a fitted effect of over 50% in size; further: potency means the concentration at half of the fitted maximal effect
How it was run: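 CellTiter-Glo was added to PPARd-bla HEK293H wells following 17 h compound treatment in the presence of 300 nM L165041. Luminescence was recorded after 30 min at room temperature.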

[4] = biological target: Peroxisome proliferator-activated receptor delta (Homo sapiens) (UniProt Q03181); assay: qHTS assay to identify small molecule antagonists of the peroxisome proliferator-activated receptor delta (PPARd) signaling pathway (AID 743215; active means well fitted inhibition curve with a large enough effect in the signal ratio in the repeat runs, not every such curve was filed as active; the % refers to the signal ratio;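 further: cells stimulated with agonist L165041 at 300 nM final during compound exposure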; further: potency means the concentration at half of the fitted maximal effect)
How it was run: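 Plated HEK293H PPARd-bla cells rested 5 h at 37 C and 5% CO2. Compound, then agonist L165041 at 300 nM final, was added; 17 h at 37 C followed. Substrate loading, 2 h room temperature, fluorescence measured.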

[5] = biological target: Bile acid receptor (Homo sapiens) (UniProt Q96RI1); assay: qHTS assay to identify small molecule antagonists of the farnesoid-X-receptor (FXR) signaling pathway (AID 743217; active means well fitted inhibition curve with a large enough effect in the signal ratio in the repeat runs, not every such curve was filed as active; the % refers to the signal ratio)
How it was run: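 Screen of the Tox21 10K library in quantitative HTS format using FXR-UAS-bla HEK 293T reporter cells. Agonist chenodeoxycholic acid, 50 uM final, added with compounds; 16 h incubation at 37 °C; beta-lactamase FRET fluorescence measured.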

[6] = qHTS assay to identify small molecule agonists of the farnesoid-X-receptor (FXR) signaling pathway - cell viability counter screen (AID 743218); further: nearly all actives have a fitted effect of over 45% in size; further: potency means the concentration at half of the fitted maximal effect
How it was run: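 Viability of FXR-bla HEK 293T cells is measured by ATP-based CellTiter-Glo luminescence following 16 h compound treatment at 37 C and a prior 2 h room-temperature beta-lactamase substrate step.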

[7] = qHTS assay to identify small molecule antagonists of the farnesoid-X-receptor (FXR) signaling pathway - cell viability counter screen (AID 743221; active means well fitted cell-killing curve with a large enough effect in the repeat runs, not every such curve was filed as active; further: nearly all actives have a fitted effect of over 50% in size; further: potency means the concentration at half of the fitted maximal effect)
How it was run: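 Luminescence from CellTiter-Glo measures cytotoxicity in GeneBLAzer FXR-UAS-bla HEK 293T cells. Cells were exposed to compounds with 50 uM chenodeoxycholic acid (final) for 16 h at 37 C, in wells also used for the reporter readout.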

[8] = biological target: Vitamin D3 receptor (Homo sapiens) (UniProt P11473); assay: qHTS assay to identify small molecule agonists of the vitamin D receptor (VDR) signaling pathway (AID 743222; calls by dose curve; further: potency means the concentration at half of the fitted maximal effect)
How it was run: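 Fluorescence from cleaved LiveBLAzer B/G FRET substrate served as readout. VDR-bla cells had been treated 16 h at 37C with test compounds in DMSO, following a 4 h settling period, and substrate was loaded for 2 h at RT.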

[9] = biological target: Vitamin D3 receptor (Homo sapiens) (UniProt P11473); assay: qHTS assay to identify small molecule antagonists of the vitamin D receptor (VDR) signaling pathway (AID 743223; active means well fitted inhibition curve with a large enough effect in the signal ratio in the repeat runs, not every such curve was filed as active; the % refers to the signal ratio)
How it was run: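 Antagonist mode uses 1alpha,25-dihydroxyvitamin D3 at 3 nM final as stimulus. VDR-bla cells receive compounds in DMSO, incubate 16 h at 37C, then a beta-lactamase FRET substrate for 2 h at room temperature before fluorescence measurement.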

[10] = qHTS assay to identify small molecule agonists of the vitamin D receptor (VDR) signaling pathway - cell viability counter screen (AID 743224); further: nearly all actives have a fitted effect of over 50% in size; further: potency means the concentration at half of the fitted maximal effect
How it was run: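 Compounds were pin-transferred onto VDR-bla cells plated 4 h earlier; following 16 h incubation at 37C, cell viability was quantified by CellTiter-Glo luminescence after 30 min at room temperature.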

[11] = qHTS assay to identify small molecule antagonists of the vitamin D receptor (VDR) signaling pathway - cell viability counter screen (AID 743225); further: nearly all actives have a fitted effect of over 50% in size; further: potency means the concentration at half of the fitted maximal effect
How it was run: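 Read-out: CellTiter-Glo luminescence measured 30 min after reagent addition at room temperature. Cells were VDR-bla HEK 293T exposed 16 h at 37C, 5% CO2, to compound with 3 nM final calcitriol agonist.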

[12] = qHTS assay to identify small molecule agonists of the NFkB signaling pathway (AID 1159509; active means well fitted curve in the direction sought with a large enough effect in the signal ratio in the repeat runs, not every such curve was filed as active; the % refers to the signal ratio; further: potency means the concentration at half of the fitted maximal effect; on activation: series mostly up to about 61 µM)
How it was run: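 Beta-lactamase reporter assay run in quantitative high-throughput format on an NF-kB-responsive ME-180 line, with 5 hr compound treatment and a FRET-based blue/green fluorescence readout.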

[13] = qHTS assay to identify small molecule agonists of the NFkB signaling pathway - cell viability counter screen (AID 1159515; calls by dose curve; further: series mostly up to about 61 µM; nearly all actives have a fitted effect of over 55% in size)
How it was run: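 Parallel cytotoxicity counter screen in ME-180 cells carrying an NFkB-response-element beta-lactamase reporter, 2,000 cells/well. Compound exposure lasted 5 hr at 37 C, 5% CO2. Cell viability was quantified by CellTiter-Glo luminescence.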

[14] = qHTS assay to identify small molecule agonists of the endoplasmic reticulum stress response signaling pathway - cell viability counter screen (AID 1159517; calls by dose curve; further: nearly all actives have a fitted effect of over 50% in size; further: potency means the concentration at half of the fitted maximal effect)
How it was run: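 After overnight attachment, ESRE-bla HeLa cells were treated with Tox21 library compounds for 5 hr. CellTiter-Glo luminescence, read 30 min post-addition at room temperature, reported viability.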

[15] = qHTS assay to identify small molecule antagonists of the retinoid-related orphan receptor gamma (ROR-gamma) signaling pathway - cell viability counter screen (AID 1159520); further: nearly all actives have a fitted effect of over 50% in size; further: potency means the concentration at half of the fitted maximal effect
How it was run: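 Cytotoxicity was read from cellular ATP (CellTiter-Glo luminescence) after 16 hr at 37 C with 1 uM doxycycline induction. The inducer was added 2 hr after compound transfer to Tet-on ROR gamma CHO cells.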

[16] = qHTS assay to identify small molecule agonists of the AP-1 signaling pathway (AID 1159526; calls by dose curve; further: potency means the concentration at half of the fitted maximal effect)
[17] = biological target: Nuclear receptor ROR-gamma (Homo sapiens) (UniProt P51449); assay: qHTS assay to identify small molecule antagonists of the retinoid-related orphan receptor gamma (ROR-gamma) signaling pathway (AID 1159521; further: nearly all actives have a fitted effect of over 50% in size; further: potency means the concentration at half of the fitted maximal effect)
How it was run: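 CHO Tet-on RORγ, RORE-luc reporter. Cpd 2 h pre-incubation, then dox hyclate 1 uM final, 16 h, 37 C/5% CO2. ONE-Glo luminescence; decrease = antagonist.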

[18] = qHTS assay to identify small molecule agonists of the AP-1 signaling pathway - cell viability counter screen (AID 1159525; calls by dose curve; further: nearly all actives have a fitted effect of over 55% in size)
How it was run: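 Intracellular ATP by Cell Titer Glo luminescence (30 min, RT) in the same ME-180 AP-1-bla wells after the 5 h compound exposure at 37 °C. Normalised to tetra n-octyl ammonium bromide and DMSO controls.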

[19] = biological target: Bile acid receptor (Homo sapiens) (UniProt Q96RI1); assay: qHTS assay to identify small molecule agonists of the farnesoid-X-receptor (FXR) signaling pathway (AID 743220; active means well fitted activation curve with a large enough effect in the signal ratio in the repeat runs, not every such curve was filed as active; the % refers to the signal ratio)
How it was run: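 FXR-UAS-bla HEK 293T cells carrying a UAS-driven beta-lactamase reporter were plated for 5 h at 37C/5% CO2, then exposed to DMSO-dissolved Tox21 10K compounds for 16 h at 37C. A LiveBLAzer B/G FRET substrate was loaded for 2 h at room temperature before fluorescence reading.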

Sequence of Peroxisome proliferator-activated receptor delta (Homo sapiens) (Q03181 whole entry, looked up): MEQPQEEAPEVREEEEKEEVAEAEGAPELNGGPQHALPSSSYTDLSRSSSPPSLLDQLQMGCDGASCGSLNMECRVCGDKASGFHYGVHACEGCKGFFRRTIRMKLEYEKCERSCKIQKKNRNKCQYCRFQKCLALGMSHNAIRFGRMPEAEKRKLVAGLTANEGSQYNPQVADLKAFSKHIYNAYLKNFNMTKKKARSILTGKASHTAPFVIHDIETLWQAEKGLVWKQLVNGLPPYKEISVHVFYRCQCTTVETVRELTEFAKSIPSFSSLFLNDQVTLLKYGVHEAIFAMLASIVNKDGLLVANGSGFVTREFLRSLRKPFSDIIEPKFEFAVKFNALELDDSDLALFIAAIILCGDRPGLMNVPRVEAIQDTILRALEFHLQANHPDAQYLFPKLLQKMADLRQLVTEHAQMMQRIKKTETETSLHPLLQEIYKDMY
Sequence of Bile acid receptor (Homo sapiens) (Q96RI1 whole entry, looked up): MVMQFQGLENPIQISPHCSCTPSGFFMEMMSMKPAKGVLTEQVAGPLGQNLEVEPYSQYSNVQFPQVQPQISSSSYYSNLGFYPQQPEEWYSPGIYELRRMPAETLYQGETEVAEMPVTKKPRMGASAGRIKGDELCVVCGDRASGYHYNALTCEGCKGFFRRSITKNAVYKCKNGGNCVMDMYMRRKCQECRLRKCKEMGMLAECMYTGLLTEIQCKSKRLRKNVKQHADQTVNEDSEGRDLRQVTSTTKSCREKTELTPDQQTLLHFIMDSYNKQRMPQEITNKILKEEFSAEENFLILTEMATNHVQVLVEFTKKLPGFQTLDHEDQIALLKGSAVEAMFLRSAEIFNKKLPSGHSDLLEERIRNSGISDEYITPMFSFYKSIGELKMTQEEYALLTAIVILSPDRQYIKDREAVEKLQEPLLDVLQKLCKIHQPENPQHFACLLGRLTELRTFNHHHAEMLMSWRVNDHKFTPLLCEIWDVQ
Sequence of Vitamin D3 receptor (Homo sapiens) (P11473 whole entry, looked up): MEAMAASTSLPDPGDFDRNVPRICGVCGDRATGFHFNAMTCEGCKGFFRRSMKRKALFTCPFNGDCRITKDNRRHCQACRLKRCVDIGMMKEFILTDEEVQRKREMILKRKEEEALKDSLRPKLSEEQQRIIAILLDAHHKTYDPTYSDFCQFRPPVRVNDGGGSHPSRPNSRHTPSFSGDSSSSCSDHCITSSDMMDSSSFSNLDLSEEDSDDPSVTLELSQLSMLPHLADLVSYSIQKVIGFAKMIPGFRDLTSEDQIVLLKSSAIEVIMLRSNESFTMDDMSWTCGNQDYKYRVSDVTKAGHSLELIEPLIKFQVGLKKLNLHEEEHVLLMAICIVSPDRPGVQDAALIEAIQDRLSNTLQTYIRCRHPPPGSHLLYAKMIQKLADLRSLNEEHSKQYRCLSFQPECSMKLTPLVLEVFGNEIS

SMILES	Potency [1]	Potency [2]	Potency [3]	Potency [4]	Potency [5]	Potency [6]	Potency [7]	Potency [8]	Potency [9]	Potency [10]	Potency [11]	Potency [12]	Potency [13]	Potency [14]	Potency [15]	Potency [16]	Potency [17]	Potency [18]	Potency [19]
CC(C)=CC(=O)C=C(C)C	inactive	inactive	inactive	inactive	inactive	inactive	inactive	inactive	inactive	inactive	inactive	inactive	inactive	inactive	inactive	inactive	–	–	–
COC(=O)c1nc(Cl)c(Cl)nc1N	29.8 µM (active)	–	29.8 µM (active)	–	–	–	–	11.9 µM (active)	–	11.9 µM (active)	23.9 µM (active)	15.1 µM (active)	inactive	21.3 µM (active)	13.3 µM (active)	–	3.76 µM (active)	inactive	–
CCOC(=O)c1ccc(OCCN2C[C@H](O)[C@@H](O)[C@H](O)[C@H]2CO)cc1	inactive	inactive	inactive	inactive	–	–	inactive	–	inactive	inactive	inactive	inactive	inactive	–	inactive	inactive	inactive	inactive	–
Oc1cccc(O)c1O	inactive	–	–	inactive	–	–	inactive	–	inactive	inactive	–	inactive	inactive	inactive	–	–	inactive	inactive	–
C=CC(=O)OCC1CC2CC1C1CCC(COC(=O)C=C)C21 (stereo unspecified)	inactive	–	–	–	–	inactive	–	inactive	–	–	–	inactive	inactive	–	–	–	54.5 µM (active)	inactive	–
O=C1C(=O)c2ccccc2C(O)=C1C1CCC(c2ccc(Cl)cc2)CC1 (stereo unspecified)	–	–	inactive	–	inactive	–	–	–	inactive	–	5.35 µM (active)	inactive	inactive	inactive	–	–	7.5 µM (active)	inactive	inactive
Clc1cc(Cl)nc(Cl)n1	inactive	inactive	inactive	inactive	inactive	inactive	inactive	inactive	inactive	inactive	inactive	inactive	inactive	–	inactive	inactive	inactive	–	–
Oc1ccc(Cl)c2cccnc12	0.596 µM (active)	–	–	1.06 µM (active)	–	inactive	inactive	–	–	0.376 µM (active)	–	inactive	inactive	–	–	–	–	inactive	inactive
Nc1ccc(N=Nc2ccccc2)c(N)c1	–	inactive	–	–	inactive	–	inactive	–	–	–	inactive	inactive	inactive	–	–	–	inactive	inactive	–
C[C@@H]1CN(CCCn2c3ccccc3c3ccccc32)C[C@H](C)N1	10.6 µM (active)	–	9.44 µM (active)	29.8 µM (active)	–	15 µM (active)	29.8 µM (active)	–	–	26.6 µM (active)	23.9 µM (active)	inactive	inactive	–	–	inactive	–	inactive	–
O=C1c2ccccc2C(=O)c2c(O)c(O)cc(O)c21	inactive	inactive	inactive	inactive	inactive	inactive	inactive	inactive	inactive	inactive	inactive	inactive	inactive	inactive	–	inactive	inactive	–	inactive
CCc1ccccc1	inactive	inactive	inactive	inactive	–	inactive	inactive	inactive	inactive	inactive	inactive	inactive	inactive	–	inactive	inactive	–	–	–
O=C(Cn1ccnc1[N+](=O)[O-])NCCO	inactive	–	inactive	inactive	inactive	–	inactive	–	inactive	inactive	inactive	inactive	inactive	–	inactive	inactive	inactive	inactive	–
CCCCC(CC)COP(=O)(O)O (stereo unspecified)	inactive	–	inactive	–	–	inactive	–	–	–	inactive	inactive	inactive	inactive	–	inactive	39.6 µM (active)	inactive	inactive	inactive
CC(C)COCC(CN(Cc1ccccc1)c1ccccc1)N1CCCC1 (stereo unspecified)	21.1 µM (active)	–	–	inactive	–	33.5 µM (active)	–	–	–	–	–	inactive	inactive	inactive	–	–	–	–	–
OC(CCN1CCCC1)(c1ccccc1)C1CCCCC1 (stereo unspecified)	inactive	–	inactive	–	–	inactive	inactive	inactive	inactive	inactive	inactive	inactive	inactive	–	inactive	–	–	inactive	–
COC(=O)CS	inactive	inactive	inactive	inactive	–	inactive	inactive	inactive	–	inactive	inactive	inactive	inactive	–	inactive	–	inactive	–	–
O=C1Cc2cc(Cl)ccc2N1	inactive	inactive	inactive	inactive	–	inactive	inactive	inactive	inactive	inactive	inactive	inactive	inactive	–	inactive	inactive	inactive	inactive	–
CC(C)(C)C(=O)C(=O)O	inactive	inactive	inactive	–	inactive	–	–	inactive	–	inactive	inactive	inactive	inactive	–	inactive	inactive	–	inactive	inactive
CC(=O)OCCN(CCOC(C)=O)c1ccc(N=Nc2ccc([N+](=O)[O-])cc2C#N)cc1	inactive	–	inactive	–	–	inactive	inactive	inactive	–	inactive	inactive	inactive	inactive	inactive	–	inactive	–	inactive	–
